# Screening data (PubChem BioAssay)
# PriA SSB inh: blocks PriA binding to SSB C-terminal tail | AlphaScreen SSBct-PriA binding, biotinylated peptide | AID 1272365 | 430,000 tested, 0.6% active | inhibition, % at 33 µM; in the data active means inhibition mostly above about 37%, no sharp cut-off; inactive means mostly below about 20%;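 further: plate controls were negative control peptide for no effect and reference peptide for full effect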
# Mtb hypoxia inh: reduces hypoxia-regulated biosensor signal in M. tuberculosis | 300,000 tested, 0.1% active | fluorescence inhibition, % (concentration not given with the values) | M. tuberculosis hypoxia-regulated fluorescent reporter, fluorescence | AID 1159583; in the data active means fluorescence inhibition mostly above about 23%, no sharp cut-off; inactive means mostly below about 17%
# FadD28 FP inh: blocks FadD28 binding to the bisubstrate probe | fluorescence polarization | inhibition, % at 12.5 µM | 360,000 tested, 0.22% active | AID 588549; in the data active means inhibition above about 8.5%, passing the limit was not always enough
# BioA inh: blocks M. tuberculosis BioA enzyme activity; inhibition, % at 9.99 µM; purified M. tuberculosis BioA enzyme, plate reader; 360,000 tested, 0.096% active; in the data active means inhibition above about 40%
# PrP UTR inh: inhibition of PrP 5' UTR reporter expression; cell-based PrP 5' UTR mRNA reporter, plate reader; inhibition, % (no concentration beside the values); 340,000 tested, 0.35% active; AID 488862; in the data active means inhibition above about 52%; further: 0 = median of the neutral control wells
# TcdB GH inh: blocks C. difficile toxin B glycohydrolase activity. P18177. TcdB glycohydrolase enzymatic assay, plate reader. inhibition, % at 9.99 µM. 350,000 tested, 0.24% active; in the data active means inhibition above about 10%
# * = called active by the depositor; / = no result given. Rows were chosen to be rich in hits. Some 1% of all compounds tested hit in one or more screens of this group.
SMILES,PriA SSB inh,Mtb hypoxia inh,FadD28 FP inh,BioA inh,PrP UTR inh,TcdB GH inh
O=C(Nc1ccc(C(F)(F)F)cc1[N+](=O)[O-])c1ccccc1,67.8,/,/,/,/,/
Oc1ccc(/C=N/N2CCN(c3ccccn3)CC2)cc1,/,/,-0.4,-2.3,-15.1,13.0*
Cc1cc(C(=O)COC(=O)c2ccccc2NCCO)c(C)n1CC1CCCO1 (stereo unspecified),-31.0,2.8,-1.1,-2.6,19.0,2.4
CCCCCCCCCCCCc1ccc(O)c2ncccc12,32.9,/,/,/,/,/
O=Cc1ccc2ccc3cccnc3c2n1,81.0*,-1.5,-4.6,3.1,-8.7,1.0
COc1cnc(-c2ccccn2)nc1Oc1ccccc1Cl,1.8,5.0,-2.6,-1.7,-4.4,/
O=C1CCCCCN1C(=O)c1ccccc1,1.8,9.4,-2.3,/,-18.7,-1.2
CN(C)CCOc1ccc(-c2c(-c3ccccc3)sc3ccccc23)cc1,37.6,51.2*,-9.3,-2.6,-14.3,5.8
Oc1cccc2ccc[n+](CC(O)Cn3c4ccccc4c4ccccc43)c12 (stereo unspecified),73.4*,2.4,-0.2,-0.5,-14.8,/
C/C(=N\NC(=S)NCc1ccccc1)c1ccco1,/,/,-2.3,/,-7.1,-0.5
O=C(NC(=S)NCc1ccccc1)c1cccnc1,-6.1,0.9,-2.8,5.0,-32.2,15.8*
CCOC(=O)c1nnn(-c2nonc2N)c1-c1cccc2ccccc12,-10.0,/,-3.0,0.0,-13.1,/
COC(=O)c1cccc2nc3c(C(C)O)cccc3nc12 (stereo unspecified),41.5*,/,-1.0,-1.5,-16.9,-0.4
COc1ccc(OCC(=O)N/N=C/c2cccc3cccnc23)cc1,/,/,-0.9,0.7,6.4,3.1
Cc1cc(NC(=O)Cc2ccc(F)cc2)n(-c2nc3c(cnn3-c3cccc(C)c3C)c(=O)[nH]2)n1,24.0,/,/,/,/,/
O=[N+]([O-])c1ccc(N2CCCCCC2)c2ncccc12,42.0*,7.6,-0.9,/,-32.4,1.4
CC(C)Nc1nc(C#N)nc(NC(C)C)n1,42.0*,4.9,-3.6,1.3,-22.6,/
CCC(=O)N[C@@H]1C=C[C@@H](CC(=O)NCC2CCCCC2)O[C@@H]1CO,/,/,/,-2.0,/,1.2
O=c1[nH]nc(-c2cc(-c3ccccc3)nc3ccccc23)o1,/,/,-4.8,0.9,/,15.6*
CSC(=S)N/N=C(/c1ccccc1)c1ccccn1,108.0*,/,/,/,/,/
CCCN1CCCc2cc(CCNS(=O)(=O)c3cc(F)ccc3F)ccc21,68.0*,/,/,/,/,/
c1ccc(C2=NNC(=NCc3ccc4c(c3)OCO4)SC2)cc1,47.1*,-2.9,-0.6,0.4,1.1,/
COc1ccc([C@@H](C)NC(=O)c2ccc3oc(C(C)C)nc3c2)cc1,-3.8,6.3,-1.6,-1.5,-54.3,1.0
CC1(C(=O)NS(=O)(=O)c2ccccc2Cl)CCN1C(=O)C1(c2ccc(Cl)cc2)CCC1 (stereo unspecified),/,/,1.3,-0.4,/,-2.8
Cn1ccnc1SCC(=O)Nc1ccc(Oc2ccccc2)cc1,39.9*,3.3,-0.2,2.5,-27.9,/
SMILES,PriA SSB inh,Mtb hypoxia inh,FadD28 FP inh,BioA inh,PrP UTR inh,TcdB GH inh
O=C(NCCCn1ccnc1)C(=O)NCC1OCCN1S(=O)(=O)c1ccccc1 (stereo unspecified),42.7*,/,-0.7,/,-22.2,-0.2
Cc1cccc(NC(=O)CN2C(=O)N/C(=C\c3ccc(-c4cccc(C(=O)O)c4)o3)C2=O)c1,-8.9,/,42.7*,/,-26.1,-0.6
O=C(Nc1ccc([N+](=O)[O-])cc1)Nc1ccc2c3c(cccc13)CC2,38.0*,/,/,/,/,/
O=C(CCNC(=O)c1ccccc1)Nc1ccc(S(=O)(=O)Nc2ncccn2)cc1,6.7,11.1,-0.6,-1.1,-8.3,0.3
CC(=NNC(=O)c1nnn(-c2nonc2N)c1CN(C)c1ccccc1)c1ccccn1,90.3*,-1.8,/,/,/,/
Cn1ccc2c(N3c4ccccc4CCc4ccccc43)cc3c(c21)C1CCC3O1 (stereo unspecified),/,/,1.0,-0.9,/,-0.7
Cc1onc(-c2ccccc2Cl)c1C(=O)NCCN1CCN(c2ccccc2F)CC1,3.0,/,/,/,/,/
O=C(Cn1nnc(-c2ccc3c(c2)OCO3)n1)Nc1ccccc1C(=O)O,-3.1,5.5,10.8*,0.0,-12.7,0.1
C=CC(=O)NC1CC2CCC1(C)C2(C)C (stereo unspecified),3.9,1.3,-0.3,-1.2,-6.1,2.2
CCCN1CCN(S(=O)(=O)c2ccc3c(c2)CC(C)N3C(=O)C2CC2)CC1 (stereo unspecified),-11.3,10.0,-1.4,1.2,-2.1,-1.4
CN(C)S(=O)(=O)c1cccc(N=C2NN=C(c3ccccc3)CS2)c1,35.7,/,/,/,/,1.0
C[C@@H]1CN([C@@H](C)CO)C(=O)c2cc(NC(=O)CCC(F)(F)F)ccc2O[C@@H](C)CCCCO[C@@H]1CN(C)C(=O)CCCN(C)C,/,/,/,0.5,/,0.5
C[C@H](CO)N1C[C@H](C)[C@H](CN(C)C(=O)Nc2cccc3ccccc23)Oc2ccc(NC(=O)c3ccncc3)cc2CC1=O,/,/,/,-1.1,/,-0.3
Cc1ccc(S(=O)(=O)N[C@H]2C=C[C@H](CC(=O)N3CCc4ccccc4C3)O[C@@H]2CO)cc1,/,/,/,0.5,/,1.2
COc1ccccc1CC(=O)N1CCN(c2ccc(-c3ccccn3)nn2)CC1,158.0*,/,/,/,/,/
CC(=NNC(=S)N1CCCCC1)c1cccc(C)n1,-7.4,/,-1.2,/,10.6,-0.2
O=C(NCCCn1ccnc1)C(=O)NCC1OCCN1S(=O)(=O)c1ccc(Cl)cc1 (stereo unspecified),60.9*,-4.4,-1.9,-0.5,-37.4,-0.5
O=S(=O)(Nn1cnnc1)c1ccc(F)cc1,-12.3,-1.4,-2.0,/,-16.7,-2.6
CC1=C/C(=C\c2ccc(Br)o2)C(=O)O1,0.2,1.0,-0.8,/,-11.7,0.1
Cc1cc2oc(=O)cc(-c3ccccc3)c2c(C)c1-c1ccc(O)cc1,-13.1,22.0,0.2,0.2,-10.7,-3.8
CNc1nc(NN)nc(Nc2ccccc2)n1,104.9*,5.9,-2.7,-0.4,-15.3,0.3
CCN1CCN(c2cc(N3CCc4ccccc4C3)c([N+](=O)[O-])cc2F)CC1,83.2*,/,/,/,/,/
O=C(O)c1[nH]c2ccccc2c1C(c1ccccc1)c1c(C(=O)O)[nH]c2ccccc12,-3.1,0.1,22.1*,-0.1,-22.5,2.0
COc1ccccc1OCC(=O)Nc1cc(C)nn1-c1nc2c(cnn2-c2cccc(C)c2C)c(=O)[nH]1,42.0*,/,/,/,/,/
COc1cc(NCCCCC(C)N)c2nccc(C)c2c1 (stereo unspecified),/,/,-2.9,3.4,/,-0.3
C/C(=N/NC(=O)c1cc2ccccc2cc1O)C1C(=O)c2ccccc2C1=O,/,/,36.5*,0.5,-37.1,/
Cc1nn(S(=O)(=O)c2ccccc2[N+](=O)[O-])c(C)c1Sc1ccccc1,37.0*,/,/,/,/,/
